We go through 7 compounds from PubChem BioAssay AID489008 (National Center for Advancing Translational Sciences (NCATS), 2010).

Inconclusive results are not listed. Calls of active or inactive are those of the source. The call rests on the fitted dose curve; in most records, active means well fitted inhibition curve with a large enough effect; inconclusive means small, poorly fitted or top-dose-only effect; inactive means flat fitted curve, though single readings scatter.
Potency means the concentration at half of the fitted maximal effect.

Sequence of Ferritin light chain (Equus caballus) (P02791 2-175 limits assumed): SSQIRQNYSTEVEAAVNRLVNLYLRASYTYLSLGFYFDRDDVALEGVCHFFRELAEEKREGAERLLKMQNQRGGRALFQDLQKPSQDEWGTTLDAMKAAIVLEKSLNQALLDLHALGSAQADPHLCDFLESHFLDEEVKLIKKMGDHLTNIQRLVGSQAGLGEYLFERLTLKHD

For the experiment, the target named is Ferritin light chain (Equus caballus) (UniProt P02791). Put plainly: Confirmation Assay for Identification of Novel General Anesthetics. Further: nearly all actives have a fitted effect of over 40% in size. Conditions: apoferritin 1-aminoanthracene fluorescence displacement. An excerpt:
Anesthetic development has remained a largely empirical process. There are growing concerns about the cognitive effects of known general anesthetics and acceleration of the onset of neurodegenerative disease. The compounds' toxicity and multiple specific binding targets in the mammalian brain [4] has made them less attractive as drug leads. In this assay, a GABAergic mimetic model system, apoferritin and a profluorescent 1-aminoanthracene ligand (1-AMA), was used to construct a competitive binding assay for identification of novel general anesthetics. The assay was validated for 1-AMA using other known anesthetics, such as isoflurane (CID:3763) and propofol (CID: 4943), [6]. This particular BioAssay is a confirmation of followup compounds from primary screen AID:485281.
[1] S.L. Bianchi, T. Tran, C. Liu, S. Lin, Y. Li, J.M. Keller, R.G. Eckenhoff, and M.F. Eckenhoff, Brain and behavior changes in 12-month-old Tg2576 and nontransgenic mice exposed to anesthetics. Neurobiol Aging 29 (2008) 1002-10.
[2] Z. Xie, Y. Dong, U. Maeda, R.D. Moir, W. Xia, D.J. Culley, G. Crosby, and R.E. Tanzi, The inhalation anesthetic isoflurane induces a vicious cycle of apoptosis and amyloid beta-protein accumulation. J Neurosci 27 (2007) 1247-54.
[3] P. Honegger, and J.M. Matthieu, Selective toxicity of the general anesthetic propofol for GABAergic neurons in rat brain cell cultures. J Neurosci Res 45 (1996) 631-6.
[4] M.F. Eckenhoff, K. Chan, and R.G. Eckenhoff, Multiple specific binding targets for inhaled anesthetics in the mammalian brain. J Pharmacol Exp Ther 300 (2002) 172-9.
[5] C.A. Butts, J. Xi, G. Brannigan, A.A. Saad, S.P. Venkatachalan, R.A. Pearce, M.L. Klein, R.G. Eckenhoff, and I.J. Dmochowski, Identification of a fluorescent general anesthetic, 1-aminoanthracene. Proc Natl Acad Sci U S A 106 (2009) 6501-6.
[6] W.A. Lea, J. Xi, A. Jadhav, L. Lu, C.P. Austin, A. Simeonov, and R.G. Eckenhoff, A high-throughput approach for identification of novel general anesthetics. PLoS One 4 (2009) e7150.
Source: NIH Chemical Genomics Center [NCGC]
Assay Submitter: Roderic Eckenhoff, University of Pennsylvania
Screening Center PI: Christopher P. Austin, NIH
Probe Development: NIH Chemical Genomics Center [NCGC]
Three uL of reagents (free 1-AMA (50% saturated solution of 1-aminoanthracene
in PBS) in columns 3, 4 as negative control and 1-AMA/apoferritin mixture (10 uM horse-spleen apoferritin in 50% saturated 1-aminoanthracene in PBS) in columns 1, 2, 5-48) was dispensed into 1536-well Greiner black assay plates. Compounds (23 nL) were transferred via Kalypsys pintool equipped with 1,536-pin array (10 nL slotted pins, V&P Scientific, San Diego, CA). Titration of the positive control, propofol, were delivered via pin transfer from separate control plates to the 2nd column of each assay plate. The starting concentration of the control, dissolved in DMSO, was at 160 mM, followed by two-fold dilution points in duplicate, for a total of 16 concentrations. The plates were incubated for 10 min at room temperature, and then read on an EnVision HTS multilabel reader (Perkin-Elmer, Waltham, MA) (end point read, 3 min/plate) using Fura2 BFP excitation filter (380 nm, bandwidth 10 nm) and fluorescein emission filter (535 nm, bandwidth 25 nm) set. A LANCE/DELFIA dichroic mirror with a cutoff wavelength at 400 nm was used to maximize signal accuracy and strength. Vehicle-only plates, with DMSO being pin-transferred to the entire column 5-48 compound area, were inserted uniformly at the beginning and the end of each library in order to monitor for and record any shifts in the background. Activity was computed as the normalized fluorescence response relative to free 1-AMA and 1-AMA/apoferritin complex values. Concentration-effect relationships were derived by using curve fitting algorithms developed in-house (http://ncgc.nih.gov/pub/openhts/). […]
`Nc1ccc(Oc2cccc(Oc3ccc(N)cc3)c2)cc1`: the Potency was 31.6 µM (active).

Regarding `O=C(COC(=O)Cc1ccccc1)NC12CC3CC(CC(C3)C1)C2`, the Potency is 14.1 µM (active).

For the compound `O=C1C(c2ccccc2)=C(N2CC2)c2ccccc21`, the Potency is 35.5 µM (active).

As to `CC(C(=O)c1cn(C)c2ccccc12)c1ccccc1` (configuration not stated), the Potency is 35.5 µM (active).

For `c1ccc(C2CC3CC4(CCCC4)N2O3)cc1` (configuration not stated), the Potency is 7.94 µM (active).

With `O=C(Cn1nc(-c2ccccc2)ccc1=O)N1CCC2(CC1)OCCO2`, the Potency was 15.8 µM (active).

Regarding `CCN(CC)C(=O)Oc1ccc(Cl)c2ccccc12`, the Potency is 31.6 µM (active).
